# Compound activity deposited in PubChem BioAssay by several laboratories.
# In the library only some 1.6% were active in any assay of this set; here they are far more common.
# GRK2 aptamer HTS = human GRK2 inhibition via aptamer displacement. P25098. bead flow cytometry, FAM-aptamer displacement from GRK2. inhibition of aptamer binding, % at 10 µM. actives 0.59% (n = 330,000). AID 488847;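 active = inhibition of aptamer binding above 40%, roughly 3 SD of noise, on plates passing a quality check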;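 also: median bead fluorescence of bound FAM aptamer so fluorescent compounds give negative values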
# Efflux pump inh = inhibitors of Candida antifungal efflux pumps expressed in yeast | S. cerevisiae Candida pump triplex, Nile Red efflux | inhibition, % at 10 µM | actives 0.44% (n = 330,000) | AID 485275;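 active = plate passing quality check with inhibition over a set limit, or well fluorescence over plate mean plus 4 SD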;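 also: Nile Red retained in pooled yeast measured as flow cytometry median fluorescence; 0% = buffer negative control and 100% = Enniatin B positive control; higher means more Nile Red kept so more efflux inhibition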
# ATG4B inh = inhibitors of human ATG4B cysteine protease; Q9Y4P1; ATG4B cleavage of LC3-PLA2, NBD-HPC fluorescence, 1 h; inhibition, % at 8.33 µM; actives 0.51% (n = 340,000); in the data active = inhibition above about 40%
# Yeast superoxide = caloric restriction mimetics inhibiting age-related superoxide in yeast; S. cerevisiae aged cells, superoxide DHE fluorescence; hits give low values; superoxide response (% of plate mean), % at 10 µM; actives 0.18% (n = 330,000); AID 2690;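 active = superoxide response under a set limit, about three screen SD below normal, cut at about 65% in these data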;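 also: yeast aged for seven days with compound at 30 °C before DHE staining; 100% = average MFI of all compound-treated wells on the plate with controls excluded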
# Superoxide pick = yeast aging superoxide inhibition, cherry pick confirmation. shares compounds with Yeast superoxide. S. cerevisiae aging, superoxide DHE fluorescence; hits give low values. superoxide response (% of plate), % at 10 µM. actives 1% (n = 850). AID 434994;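 active = superoxide signal below 65% of the plate average of sample wells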;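 also: cells aged with compound for 7 days at 30 degrees C before staining; 100% equals mean DHE fluorescence of all compound wells on the plate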
# DHE fluor count = DHE fluorescence interference, counter-screen artifact | shares compounds with Yeast superoxide | S. cerevisiae BY4741, flow cytometry; hits give low values | fluorescence response, % at 10 µM | 850 tested, under 10 active | AID 435000;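 active = fluorescence response below 15%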;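 also: percent of the mean fluorescence averaged over all compound wells on the plate; lower means stronger quenching of DHE signal or ROS scavenging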
# * marks the source's active call; other numbers are inactive results; . = no result given.
SMILES,GRK2 aptamer HTS,Efflux pump inh,ATG4B inh,Yeast superoxide,others
C[C@]12CCC3C(CC[C@H]4C[C@H](O)CC[C@]34C)C1[C@@H](O)C[C@@H]2O (some centres undefined),0,0,0,95,
C#C[C@]1(O)CCC2C3C(=O)C=C4C(Cl)=CCC[C@]4(C)C3CC[C@@]21C (some centres undefined),.,.,0,.,
O=C(O)c1cccc2c1NC(c1cccc([N+](=O)[O-])c1)C1CC(Sc3ccccc3[N+](=O)[O-])C(Cl)C21 (centres undefined),.,.,88*,.,
C[C@]12CCC3C(CC[C@H]4C[C@H](O)CC[C@]34C)C1C[C@@H](CCCCl)[C@@H]2O (some centres undefined),0,1,.,58*,Superoxide pick=69;DHE fluor count=98
C[n+]1c(-c2ccccc2)c2cc(N)ccc2c2ccc(N)cc21,36,8.5*,3,102,
C[C@]1(O)CCC2C3CC[C@@H]4CC(=O)CC[C@]4(C)C3CC[C@@]21C (some centres undefined),0,0,2,61*,Superoxide pick=88;DHE fluor count=94
CC(=O)O[C@H]1CCC2C3CC[C@H]4[C@@H](O)[C@H](O)CC[C@]4(C)C3CC[C@@]21C (some centres undefined),.,.,12,.,Superoxide pick=104;DHE fluor count=92
Cc1ccccc1N1C(=O)/C(=C/c2ccco2)C(=O)NC1=S,100*,0,.,98,
C[C@]12CCC(=O)C[C@H]1CC[C@@H]1[C@@H]2CC[C@]2(C)C(=O)CC[C@@H]12,4,0,-29,60*,Superoxide pick=83;DHE fluor count=93
CC1CCCC(C)N1/N=C/c1c[nH]c2ccc(Br)cc12 (centres undefined),0,1,-11,99,
COc1ccc2c(CN3CC=C(c4ccccc4)CC3)cc(=O)oc2c1,0,0,-5,90,
CCCCN1C(=O)/C(=C/C=C/c2ccco2)C(=O)NC1=S,.,.,44*,.,
C[C@]12CCC3C(CC[C@H]4C[C@H](O)CC[C@]34C)C1CCC2=O (some centres undefined),0,0,-13,57*,Superoxide pick=74;DHE fluor count=101
CN1/C(=C\C=C2C(=O)NC(=S)NC2=O)C(C)(C)c2ccccc21,.,.,-6,.,
O=c1[nH]c(O)c(C=Nc2ccc(F)c(Cl)c2)c(=O)[nH]1,0,0,7,60*,Superoxide pick=104;DHE fluor count=93
CCN(CC)C(=O)c1ccc2c(c1)C1C(Cl)C(Sc3ccccc3[N+](=O)[O-])CC1C(C(=O)O)N2 (centres undefined),14,0,13,90,
Fc1cccc(F)c1CN1CCN(c2ccc(Cl)cc2)CC1,0,0,6,38*,Superoxide pick=99;DHE fluor count=91
Cc1cccc(N2C(=O)NC(=O)/C(=C\c3cc(C)n(-c4sc5c(c4C#N)CCCC5)c3C)C2=O)c1C,5,0,11,46*,
CC1(C)C2([N+](=O)[O-])CN3CN(C2)CC1([N+](=O)[O-])C3,0,0,7,90,
Cc1ncc(CNC(=O)N(CCCl)N=O)c(N)n1,0,0,2,114,
C=C1C(O)[C@@H]2O[C@]3(CC[C@H](/C=C/C(C)[C@@H]4CC(C)=CC5(O[C@H](C[C@@](C)(O)C(=O)O)CCC5O)O4)O3)CC[C@H]2O[C@@H]1C(O)CC(C)[C@H]1OC2(CCCCO2)CCC1C (some centres undefined),0,0,7,47*,Superoxide pick=48*;DHE fluor count=102
c1ccc2c(c1)[nH]c1cnccc12,0,0,-1,110,
CCCCn1c(NC(=O)c2ccc(Br)o2)c(C(=O)OCC)c2nc3ccccc3nc21,78*,0,28,156,
Ic1ccccc1CN[C@@H]1C2CCN(CC2)[C@@H]1C(c1ccccc1)c1ccccc1,0,0,-1,98,
COc1cc(C[C@@H](C)N)c(OC)cc1I,0,0,-4,90,
SMILES,GRK2 aptamer HTS,Efflux pump inh,ATG4B inh,Yeast superoxide,others
C/C(=N\N1CCCCCC1)c1c(O)n(-c2ccccc2)c(=O)[nH]c1=O,0,0,30,116,
O=c1[nH]c(=O)n(Cc2ccccc2)c(O)c1/C=C1\C=Nc2ccccc21,4,1,-4,110,
C[C@]12CCC3C(CC[C@H]4C[C@@H](O)CC[C@]34C)C1C[C@H](Br)[C@@H]2O (some centres undefined),0,0,.,73,Superoxide pick=108;DHE fluor count=112
CCOc1ccc(N2C(=O)/C(=C\c3cccs3)C(=O)NC2=S)cc1,0,0,4,114,
Cc1cc(Cl)nc(N)n1,2,1,10,51*,Superoxide pick=99;DHE fluor count=88
Clc1ccccc1N1CCN(Cc2ccc3c(c2)OCO3)CC1,0,0,23,105,
